Target: fMet-Leu-Phe receptor (Homo sapiens) (UniProt P21462)
Experiment: human FPR1 ligand displacement single-point test – cell-based, single concentration, selectivity assay for FPRL1 ligand SAR project, SAR follow-up (AID 763)
Details: FPR1-expressing cells, fluorescent ligand binding inhibition, active compounds read high; at 5.4 µM unless noted; call rule not given here

Sequence of fMet-Leu-Phe receptor (Homo sapiens) (P21462 whole entry, looked up): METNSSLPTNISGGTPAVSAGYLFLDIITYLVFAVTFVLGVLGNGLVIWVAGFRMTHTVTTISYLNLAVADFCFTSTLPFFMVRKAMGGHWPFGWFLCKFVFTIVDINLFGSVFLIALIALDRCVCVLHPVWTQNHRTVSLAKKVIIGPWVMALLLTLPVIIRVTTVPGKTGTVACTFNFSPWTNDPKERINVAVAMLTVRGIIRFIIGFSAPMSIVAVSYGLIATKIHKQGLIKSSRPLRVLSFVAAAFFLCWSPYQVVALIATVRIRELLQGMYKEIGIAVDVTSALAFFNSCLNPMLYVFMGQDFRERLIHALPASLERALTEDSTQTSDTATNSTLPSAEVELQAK

inhibition, inactive:
COc1ccc(-c2cn3cccnc3n2)cc1NC(=O)COc1ccc(Cl)cc1 -3.3%
O=C(c1ccccc1)N1CCN(c2nc(-c3ccccc3)c3ccccc3n2)CC1 1.8% [at 5.6 µM]
COc1ccccc1-c1cc(C(F)(F)F)nc(N2CCN(c3ccccc3)CC2)n1 -10.8%
Cc1ccc2nc(N3CCN(C(=O)CC4(CC(=O)O)CCCC4)CC3)nc(-c3ccccc3)c2c1 0.5% [at 4.7 µM]
COc1ccc(-c2cn3cccnc3n2)cc1NC(=O)Cc1ccccc1 -1.4% [at 6.2 µM]
CCN1CCN(c2nc(-c3ccc(Cl)cc3)cc(C(F)(F)F)n2)CC1 -3.5% [at 6 µM]
O=C(N1CCN(c2nc(-c3ccccc3)c3cc([N+](=O)[O-])ccc3n2)CC1)C(F)(F)F -1.2% [at 5.2 µM]
COc1ccc(-c2cn3cccnc3n2)cc1NC(=O)c1cc(Br)ccc1Cl -4% [at 4.9 µM]
Cc1ccc2nc(N3CCN(c4ccccc4)CC3)nc(-c3ccccc3)c2c1 0.6% [at 5.8 µM]
COc1cccc(-c2cc(C(F)(F)F)nc(N3CCN(C)CC3)n2)c1 1.9% [at 6.3 µM]
COc1ccc(-c2cc(C#N)nc(N3CCN(c4ccccc4)CC3)n2)cc1 2.6% [at 6 µM]
COc1ccc(-c2cn3cccnc3n2)cc1NC(=O)c1cccc(Cl)c1 3.4% [at 5.9 µM]
Clc1ccccc1N1CCN(c2nc(-c3ccccc3)c3cc(Br)ccc3n2)CC1 2.1% [at 4.6 µM]
CCC(CC)C(=O)Nc1cc(-c2cn3cccnc3n2)ccc1OC -5.9% [at 6.6 µM]
COc1ccc(-c2cn3cccnc3n2)cc1NC(=O)Cc1ccc(Cl)cc1 8% [at 5.7 µM]
CC(C)(C)OC(=O)N1CCN(c2nc(-c3ccccc3)c3cc(Br)ccc3n2)CC1 3.5% [at 4.7 µM]
COc1ccc(-c2cc(C(F)(F)F)nc(N3CCN(Cc4ccccc4)CC3)n2)cc1 -2.6% [at 5.2 µM]
Cc1nc2c3c(-c4ccccc4)nc(N4CCN(C)CC4)nc3nn2c(C)c1CCC(=O)O 0% [at 5 µM]
Cc1c(-c2cccc(NC(=O)C(C)(C)C)c2)nc2ncccn12 4.9% [at 7.2 µM]
COc1ccccc1-c1cc(C(F)(F)F)nc(N2CCN(c3ccc(F)cc3)CC2)n1 -2.5% [at 5.1 µM]
COc1cccc(-c2cc(C(F)(F)F)nc(N3CCN(c4ccccc4OC)CC3)n2)c1 -2.3% [at 5 µM]

Source: PubChem BioAssay AID763 (NMMLSC, 2007)
